Only some compounds are listed: those with a hit (about 2% of all), similar ones and a draw of the others.
LDHA block: LDHA (human) enzyme inhibition | activity change, % (values are at about 110 or 230 µM) | hit rate 0.15% among 480,000 | AID 1347041 | purified LDHA, NADH/diaphorase-resazurin fluorescence; active compounds read low | P00338; in the data active = activity change below about -30%; inconclusive = mostly about -25% to -30%;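 also: plate controls were DMSO wells for no effect and wells without enzyme for full effect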
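Resorufin fluorescence (ex540/em590), read at 0 and 20 min after diaphorase/resazurin addition, reports the NADH left after a 5 min room-temperature reaction of 2 nM human LDH5 with 0.06 mM NADH and 0.2 mM pyruvate.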
IDH1 R132H inh: blocks human mutant IDH1 R132H enzyme. AID 602179. hit rate 0.093% among 390,000. IDH1-R132H enzyme, NADPH consumption, diaphorase/resazurin fluorescence. Potency, µM (top dose mostly 76.6 µM), without a hit: top-dose activity change, negative = inhibition, actives largely listed as inhibitors. O75874; also: potency is read from the fitted curve at half-maximal effect; % is scaled to controls: 0 for no effect and ±100 for the full control effect; nearly all actives have a fitted effect of over 65% in size
Target sequence (O75874 whole entry R132H, stated change not applied): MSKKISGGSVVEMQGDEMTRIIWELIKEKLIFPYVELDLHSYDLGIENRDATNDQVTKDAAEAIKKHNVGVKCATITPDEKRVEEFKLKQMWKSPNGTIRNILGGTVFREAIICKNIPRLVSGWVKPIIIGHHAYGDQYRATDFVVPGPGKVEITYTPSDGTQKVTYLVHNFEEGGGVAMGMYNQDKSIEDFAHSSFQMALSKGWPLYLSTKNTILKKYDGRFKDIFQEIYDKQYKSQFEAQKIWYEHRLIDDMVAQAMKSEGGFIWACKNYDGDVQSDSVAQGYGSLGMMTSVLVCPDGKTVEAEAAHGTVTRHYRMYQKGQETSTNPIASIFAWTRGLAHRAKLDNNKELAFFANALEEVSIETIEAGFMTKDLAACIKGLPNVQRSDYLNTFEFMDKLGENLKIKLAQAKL
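IDH1-R132H (0.5 ug/mL dispensed) in pH 7.5 Tris buffer was preincubated 30 min with compound, then given a substrate mix of 0.016 mM NADPH and 2 mM alpha-KG for 80 min at room temperature; remaining NADPH was read by diaphorase/resazurin fluorescence.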
FUS suppressor: FUS proteinopathy suppression in yeast; S. cerevisiae FUS-expressing, growth rescue, OD600, 24 h; Potency, µM (doses to about 76.6 µM), most hits filed as activators; hit rate 0.24% among 390,000; AID 1347120;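 also: potency is read from the fitted curve at half-maximal effect; plate controls were DMSO vehicle for no effect and reference control for full effect; nearly all actives have a fitted effect of over 55% in size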
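FUS-expressing yeast, raffinose-pregrown, induced in 2% galactose minimal medium at OD 0.005; compounds in a dilution series, 24hr at 30C. Growth restoration read as absorbance at 600 nm. CP55940 positive control, DMSO negative.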
TDP-43 yeast inh: rescues yeast growth from TDP-43 toxicity | TDP-43 expressing yeast growth rescue, BacTiter-Glo, 24 h | Potency, µM (series often up to 46.1 µM), for inactives: at the top dose growth rescue (activation), most hits filed as activators | hit rate 1.8% among 410,000; also: potency is read from the fitted curve at half-maximal effect; % of control where 0% means no effect; nearly all actives have a fitted effect of over 50% in size
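Growth rescue of TDP-43-toxic yeast measured as ATP luminescence (BacTiter-Glo). Cells grown to mid-log in raffinose, induced in galactose at OD600=0.02, exposed to compound 24 hr at 30 deg C.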
aSyn rescue: rescues yeast growth from alpha-synuclein toxicity; Yeast expressing alpha-synuclein, growth rescue, BacTiter-Glo, 24 h; Potency, µM (doses to about 46.1 µM), inactives show at the top dose growth rescue (activation), most hits filed as activators; hit rate 0.14% among 370,000; also: potency is read from the fitted curve at half-maximal effect; % of control where 0% means no effect; nearly all actives have a fitted effect of over 65% in size
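Readout is rescue of growth in alpha-synuclein-expressing yeast, so inhibitors of toxicity appear as activators. Growth after 24 hr at 30 deg C in galactose medium is quantified by luminescence.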
Abeta yeast res: compounds reversing amyloid beta toxicity in yeast; hit rate 0.063% among 410,000; Potency, µM (top dose mostly 46.1 µM), actives largely listed as activators; yeast expressing A-beta42, growth rescue, OD600, 48 h; response scale: 0% DMSO, 100% iron-clioquinol control; AID 1347071; also: potency is read from the fitted curve at half-maximal effect; nearly all actives have a fitted effect of over 55% in size
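Growth rescue measured by 600 nm absorbance after 48 h yeast culture at 30 C with compound. Values normalized between DMSO and an equimolar ferric chloride plus clioquinol control.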
* marks the source's active call; other numbers are inactive results; i = inactive; ? = inconclusive; nt = no result shown; ! = a repeat was not active; [ ] = another dose, or the depositor's remark. Unless noted, calls follow the shape of the dose curve; as a rule, active = well fitted curve in the direction sought with a large enough effect; inconclusive = small, poorly fitted or top-dose-only effect, or another doubt; inactive = no such curve, though single readings can be large; an effect the other way counts as inactive or inconclusive.

SMILES | LDHA block | IDH1 R132H inh | FUS suppressor | TDP-43 yeast inh | aSyn rescue | Abeta yeast res
CC(C)N(CCNC(=O)c1cc2cc(F)ccc2[nH]1)C(C)C | 1.3 | nt | nt | nt | nt | nt
Cc1ccc(-c2ccc(=O)n(C(C)C(=O)Nc3ccccc3Cl)n2)cc1C (configuration not stated) | 0.2 | -1.7% | i | 23.4% | nt | i
Cc1ccc(Nc2ncc(C(=O)NCCCN3CCN(C)CC3)c3ccccc23)cc1Cl | -4.1 | 9.5% | i | nt | -3.0% | i
Cl/C(=C/c1ccc(Cl)cc1)c1ncc(-c2ccc(Cl)cc2)o1 | 3.9 | nt | nt | nt | nt | nt
Cc1nc2ccccc2nc1N1CCCCC1 | -6.2 | 2.1% | i | 6.6% | -8.7% | i
Cc1cccc(-n2nnc(C(=O)NC3CCCc4ccccc43)c2N)c1 (configuration not stated) | 3.0 | 9.9% | i | 15.8µM* | 0.1% | i
Cc1cccc(OCCCC(=O)NNC(=O)c2ccccn2)c1 | 3.0 | -2.3% | i | 22.4µM* | ? | ?
CC(NC(=O)OC(C)(C)C)C(=O)Oc1cc2oc(=O)cc(-c3ccccc3)c2cc1Cl (configuration not stated) | -3.1 | -0.8% | nt | 4.47µM* | 16.7% | i
Cc1cccc(Nc2nc3ccccc3s2)c1C | -3.1 | 1.4% | i | 11.2µM* | -7.1% | ?
COC(=O)c1c(C)[nH]c(-c2cccc(OC)c2)c1C1C(=O)Nc2ccc(F)cc21 (configuration not stated) | 43.3 | nt | nt | nt | nt | nt
CCC(CNC(=O)c1ccc2c(c1)NC(=O)CS2)c1ccccc1 (configuration not stated) | 3.2 | nt | nt | nt | nt | nt
CCCCNC(=O)c1cc(-c2ccc(OC)cc2)nc2ccccc12 | 1.4 | nt | nt | nt | nt | nt
CCOc1ccc(/C=C/C2=Cc3c(sc(NC(=O)CSc4n[nH]c(N)n4)c3C#N)C(C)(C)C2)cc1 | 4.3 | -1.0% | 8.91µM* | -10.9% | 0.1% | i
O=C(Nc1cccc2c1[nH]c1ccccc12)C(F)(F)F | 3.2 | 4.6% | i | 14.1µM* | 0.3% | i
O=C(CSc1ccc(Cl)cc1)c1cc2ccccc2oc1=O | -1.8 | nt | nt | nt | nt | nt
CCOc1cc(OCC)cc(C(=O)NC(=S)Nc2cccc(C(F)(F)F)c2)c1 | -2.0 | 0.0% | nt | 8.7% | -20.9% | i
NC(=NCCCCCCN=C(N)/N=C(\N)Nc1ccc(Cl)cc1)/N=C(\N)Nc1ccc(Cl)cc1 | -10.0 | -3.4% | i | 25.1µM*! | -58.9% | i
O=C(COc1ccc(Br)cc1)NCC1COc2ccccc2O1 (configuration not stated) | -1.4 | -2.2% | i | 25.1µM* | ? | i
COC(=O)[C@@]1(Cc2ccc(F)cc2)[C@H]2c3cc(C(=O)N4CCCC4)n(CCc4c[nH]c5ccccc45)c3C[C@H]2CN1C(=O)c1ccccc1 | -2.5 | nt | ? | 0.0% | -2.8% | i
C=CCNc1nc(-c2ccc3c(c2)OCCO3)cs1 | -2.2 | -4.3% | i | 22.9% | 0.1% | i
COC(=O)Oc1ccc(/C=C/C(=O)OC(C)C)cc1OC(=O)OC | 7.4 | -0.8% | i | 14.1µM* | -12.5% | i
C=CCNc1oc(-c2ccc(COc3ccc(C)cc3)o2)nc1C#N | 1.0 | nt | nt | nt | nt | nt
Cc1cc(C)cc(N(C(=O)CNC(=O)c2ccco2)C(C(=O)NC2CCCC2)c2cccnc2)c1 (configuration not stated) | -14.3 | -6.3% | i | -12.4% | -4.7% | i
O=C(NCc1ccccc1)c1ccc2c(c1)N(Cc1ccccc1F)C(=O)c1ccccc1S2=O (configuration not stated) | -6.6 | -16.1% | ? | 10.2% | nt | i
Clc1ccc(CN2CCCCCC2)cc1 | -19.2 | 8.9% | i | -19.6% | -1.3% | i
SMILES | LDHA block | IDH1 R132H inh | FUS suppressor | TDP-43 yeast inh | aSyn rescue | Abeta yeast res
CC1(C(=O)c2ccccc2)C2c3c(ccc4ccccc34)OC(=O)C21C(=O)N1CCOCC1 (configuration not stated) | -4.3 | 0.4% | i | 17.8µM* | 6.6% | ?
CCCCC(=O)Nc1ccc(OCC)c2ncccc12 | 44.3 | nt | nt | nt | nt | nt
COc1ccc(OC(=O)c2c(C)nn(-c3ccccc3)c2C)cc1 | -10.3 | 3.2% | i | 22.4µM* | -20.5% | i
Cc1c(Cl)cccc1NC(=O)NCC1CCN(CCc2ccccc2)C1 (configuration not stated) | 6.1 | nt | nt | nt | nt | nt
CCC(C)Sc1nnc(NC(=O)c2ccco2)s1 (configuration not stated) | 0.2 | 4.3% | i | 12.6µM* | -24.0% | i
CSc1ccc(/C=C/C(=O)OCC(=O)NC2CC2)cc1 | -2.5 | -7.3% | i | 22.4µM* | 8.2% | i
Cc1ccc(N2C(=O)C(Cl)=C(N3CCOCC3)C2=O)c(C)c1 | -3.2 | -7.2% | i | 20µM* | -1.6% | i
c1ccc2c(c1)OCC(c1nn3c(Cn4nnc5ccccc54)nnc3s1)O2 (configuration not stated) | -3.9 | -0.1% | 31.6µM* | -3.3% | -2.8% | i
N/C(Cc1ccc([N+](=O)[O-])cc1)=N\OC(=O)c1ccc([N+](=O)[O-])cc1 | -3.5 | 3.6% | nt | 17.8µM* | 0.4% | i
O=C(NCCCc1ccccc1)c1cc2cc([N+](=O)[O-])ccc2oc1=O | 1.1 | nt | nt | nt | nt | nt
C[C@@H]1CC=C[C@@H]2[C@H]1C(=O)N(Cc1ccccc1)[C@H]2c1cccc(Br)c1 | -2.6 | -3.3% | i | 18.9% | 0.0% | i
COc1ccc(OC)c(CCNC(=O)Cn2ccc3cc(S(=O)(=O)N4CCCCC4)ccc32)c1 | 5.8 | 6.8% | 35.5µM* | -2.2% | nt | i
Cc1cc(NC(=O)Nc2ccc(Cl)c(Cl)c2)no1 | -1.6 | -2.2% | i | 2.1% | -1.2% | i
Cc1c(C2(O)CCCCC2)[nH]c2cc(C(F)(F)F)ccc12 | 1.7 | 10.9% | i | 6.31µM* | -15.9% | i
CC1(C)CC(=O)C(CC(=O)NC2CCCc3ccccc32)C(=O)C1 (configuration not stated) | -1.0 | 0.0% | i | 25.1µM* | -0.3% | i
C[C@@H]1CC=C[C@@H]2[C@H]1C(=O)N(Cc1ccccc1)[C@H]2c1ccccc1Br | 0.6 | -1.6% | i | 11.2µM* | -12.2% | i
O/N=C/c1ccnc(SCc2ccccc2)n1 | -1.1 | 4.7% | i | 11.2µM* | -6.1% | i
COc1cc(OC)cc(C(=O)Nc2cccc(-c3cn4ccsc4n3)c2)c1 | -2.1 | -5.3% | ? | 22.4µM* | nt | i
O=C(OCCn1c(=S)sc2ccccc21)c1ccccc1 | -7.3 | 4.6% | nt | 11.2µM* | 0.8% | i
O=C(O)CC1CCC(=C(Cl)Cl)C1 (configuration not stated) | -4.6 | 5.3% | i | -8.0% | 11.2µM* | i
O=C(CSc1ccc2c(c1)OCCO2)Nc1ncc(Cl)cc1Cl | 7.3 | 12.4% | i | ? | 3.8% | i
Cc1ccc(NC(=O)CSCc2cnn(-c3ccccc3)c2-n2cccc2)c(Cl)c1 | -2.4 | -4.7% | i | 15.3% | nt | i
